# Test results from the supplement of paper PMC10670038.
# Structures can show the parent of a compound that is named as a salt. ± gives the standard deviation of the averaged measurements. Over roughly 2,000 compounds, “relative cell viability vs DMSO, compound + 0.2 uM CuET” has its median near 1; the lowest 2% begin near 0.25. This excerpt belongs to a sample that is enriched for the lowest values.
# Tested on: TE10
# Assay: relative cell viability vs DMSO, compound + 0.2 uM CuET (fraction); TE10 is an esophageal squamous carcinoma line; higher = less cytotoxic
# Details: 2 µM; co-treatment: CuET (bis(diethyldithiocarbamate)copper) 0.2 uM; 48 h
# Description: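 TE10 ESCC cells (1,000/well, 384-well plates) were treated with Selleck bioactive library compounds at 2 uM combined with 0.2 uM CuET (copper diethyldithiocarbamate) for 48 h. Viability was read by CellTiter-Glo and expressed relative to DMSO wells. Two technical replicates (A, B).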
row,SMILES,relative cell viability
1,CC(C)(C)C(=O)Nc1ccc2c(c1)C(=O)C(=O)c1ccccc1-2,0.026 ± 0.0042
2,CC(=O)Nc1ccccc1 [Acetanilide],1.018 ± 0.0034
3,O=C1c2ccccc2C(=O)c2c1ccc(O)c2O [Alizarin],1.1 ± 0.029
4,COc1ccc(OC)c(C2C(C#N)=C(N)Oc3n[nH]c(-c4ccc5ccccc5c4)c32)c1 (configuration not stated),1.06 ± 0.048
5,CN(c1ccccc1CNc1nc(Nc2ccc3c(c2)CC(=O)N3)ncc1C(F)(F)F)S(C)(=O)=O,0.709 ± 0.029
6,Nc1ccccc1NC(=O)c1ccc(CNC(=O)OCc2cccnc2)cc1 [Entinostat (MS-275)],0.321 ± 0.033
7,Cc1ccc(NC(=O)c2ccc(CN3CCN(C)CC3)cc2)cc1Nc1nccc(-c2cccnc2)n1 [Imatinib (STI571)],1.05 ± 0.1
8,Cc1ccc(NC(=O)c2ccc(CN3CCN(C)CC3)cc2)cc1Nc1nccc(-c2cccnc2)n1 [Imatinib Mesylate (STI571)],1.43 ± 0.12
9,Nc1ccccc1NC(=O)c1ccc(CNc2nccc(-c3cccnc3)n2)cc1 [Mocetinostat (MGCD0103)],0.249 ± 0.039
10,O=C1Cc2c([nH]c3ccc(Br)cc23)-c2ncccc2N1 [1-Azakenpaullone],1.17 ± 0.11
11,Cc1ccc(-c2csc(NC(=O)c3ccccc3)n2)c(C)c1,1.22 ± 0.19
12,Cn1c(Nc2ccc(C(F)(F)F)cc2)nc2cc(Oc3ccnc(-c4ncc(C(F)(F)F)[nH]4)c3)ccc21,0.847 ± 0.035
13,CCCc1nc(C)c2c(=O)nc(-c3cc(S(=O)(=O)N4CCN(CC)CC4)ccc3OCC)[nH]n12 [Vardenafil HCl Trihydrate],1.1 ± 0.062
14,O=C(c1ccc(F)cc1)N1CCCC(c2nc(-c3ccc(F)cc3)no2)C1 (configuration not stated),1.12 ± 0.22
15,C=CC(=O)N1CC(=Cc2ccc([N+](=O)[O-])cc2)C(=O)C(=Cc2ccc([N+](=O)[O-])cc2)C1,0.126 ± 0.015
16,CN1C(C(=O)Nc2ccccn2)=C(O)c2ccccc2S1(=O)=O [Piroxicam],1.02 ± 0.064
17,Nc1ccccc1NC(=O)c1cnccn1,1.16 ± 0.018
18,CC(C)Oc1ccc2c(=O)c(-c3ccccc3)coc2c1 [Ipriflavone (Osteofix)],0.968 ± 0.056
19,CCC(=O)OCC(=O)[C@@]1(OC(=O)CC)[C@@H](C)C[C@H]2[C@@H]3CCC4=CC(=O)C=C[C@]4(C)[C@@]3(F)[C@@H](O)C[C@@]21C [Betamethasone Dipropionate],1.05 ± 0.052
20,CC(C)(C)c1ccc(S(=O)(=O)/C=C/C#N)cc1,0.107 ± 0.0014
21,Cc1ccc(S(=O)(=O)C=CC#N)cc1,0.101 ± 0.0039
22,Cc1cc(C)c(-c2csc(NC(=O)c3ccccc3)n2)c(C)c1,1.17 ± 0.069
23,O=C(NO)c1ccc(CC(=O)N(CCO)c2ccccc2)cc1,1.056 ± 0.0057
24,O=C1NC(=NCc2cccs2)S/C1=C\c1ccc2ncccc2c1,1.12 ± 0.078
25,CC(Oc1cc(-c2cnn(C3CCNCC3)c2)cnc1N)c1c(Cl)ccc(F)c1Cl [(S)-crizotinib],1.12 ± 0.028
26,CC(C)(C)C(=O)OCOP(=O)(COCCn1cnc2c(N)ncnc21)OCOC(=O)C(C)(C)C [Adefovir Dipivoxil],1.02 ± 0.035

row,SMILES,relative cell viability
1,Cc1cc(Nc2cc(CN3CCOCC3)c3nc(C)c(Cc4ccc(Cl)cc4F)n3n2)n[nH]1,0.92 ± 0.046
2,O=C1C(c2c(O)[nH]c3ccccc23)=Nc2ccccc21 [Indirubin],0.978 ± 0.15
3,CC(C)C[C@H](NC(=O)CNC(=O)c1cc(Cl)ccc1Cl)B1OC(=O)CC(CC(=O)O)(C(=O)O)O1 (some centres not stated),0.818 ± 0.048
4,O=C1N=C(O)NC1(c1ccccc1)c1ccccc1 [Phenytoin sodium],0.961 ± 0.045
5,CCN(CC)CCNC(=O)c1ccc(N)cc1 [Procainamide HCl],0.957 ± 0.026
6,COc1ccc(Cn2ccc3ccc(C(=O)NO)cc32)cc1,0.685 ± 0.085
7,CCN(CC)Cc1ccc2cc(COC(=O)Nc3ccc(C(=O)NO)cc3)ccc2c1 [Givinostat (ITF2357)],0.192 ± 0.018
8,C=CC(=O)N1CCN(C(=O)CNc2cc(I)c(Cl)cc2O)CC1 [K-Ras(G12C) inhibitor 12],1.06 ± 0.13
9,C=CC(C)(C)c1cc(C=CC(=O)c2ccc(O)cc2)c(OC)cc1O [Licochalcone A],1.008 ± 0.0053
10,CN1CC[C@@H](c2c(O)cc(O)c3c(=O)cc(-c4ccccc4Cl)oc23)[C@@H]1CO,0.7 ± 0.044
11,CNC(=O)c1c(F)cccc1Nc1nc(Nc2cc3c(cc2OC)CCN3C(=O)CN(C)C)nc2[nH]ccc12,1.06 ± 0.1
12,CC1(C)O[C@@H]2C[C@H]3[C@@H]4CCC5=CC(=O)CC[C@]5(C)[C@@]4(F)[C@@H](O)C[C@]3(C)[C@]2(C(=O)CCl)O1 [Halcinonide],0.905 ± 0.0084
13,NC(=O)c1ccc(-c2nc(-c3ccc4c(c3)OCCO4)c(-c3ccccn3)[nH]2)cc1,0.996 ± 0.12
14,C/C(=C\C(=O)Nc1ccccc1C(=O)O)c1ccc2ccccc2c1,1.14 ± 0.058
15,CC(COc1ccccc1)N(CCCl)Cc1ccccc1 (configuration not stated) [Phenoxybenzamine HCl],1.07 ± 0.07
16,CC(C)N(CCC(=O)c1ccc2ccccc2c1)Cc1ccccc1,0.1814 ± 0.0002
17,Cn1cc(-c2ccc3c(c2)CCN3C(=O)Cc2cccc(C(F)(F)F)c2)c2c(N)ncnc21,0.897 ± 0.087
18,CN(C)CCN1C(=O)c2cccc3cc(N)cc(c23)C1=O [Amonafide],1.042 ± 0.0065
19,COc1ccc(C2=NC(c3ccc(Cl)cc3)C(c3ccc(Cl)cc3)N2C(=O)N2CCNC(=O)C2)c(OC(C)C)c1 (configuration not stated) [Nutlin-3a],1.149 ± 0.0057
20,COc1ccc(C2=NC(c3ccc(Cl)cc3)C(c3ccc(Cl)cc3)N2C(=O)N2CCNC(=O)C2)c(OC(C)C)c1 (configuration not stated) [Nutlin-3b],1.17 ± 0.094
21,O=C(Oc1cc(S(=O)(=O)c2ccccc2)ccc1[N+](=O)[O-])c1ccc(Cl)cc1,1.04 ± 0.07
22,Nc1ccc(-c2ccc3ncc4ccc(=O)n(-c5cccc(C(F)(F)F)c5)c4c3c2)cn1 [Torin 2],0.569 ± 0.16
23,COc1ccc(-c2ccc3ncc4c(c3c2)n(-c2ccc(N3CCNCC3)c(C(F)(F)F)c2)c(=O)n4C)cn1,0.104 ± 0.0046
24,COc1cc(-c2cc(-c3ccc(N4CCNCC4)cc3)cnc2C)cc(OC)c1OC,0.87 ± 0.053
25,Cc1c(NC(=O)c2ccc(C(C)(C)C)cc2)cccc1-c1cn(C)c(=O)c(Nc2ccc(C(=O)N3CCOCC3)cc2)n1,1.04 ± 0.046
26,Cc1ccccc1C(=O)Nc1ccc(C(=O)N2CCCC(O)c3cc(Cl)ccc32)c(C)c1 (configuration not stated) [Tolvaptan],1.05 ± 0.075

row,SMILES,relative cell viability
1,CNCc1ccc(-c2[nH]c3cc(F)cc4c3c2CCNC4=O)cc1,1.3 ± 0.098
2,C=C(C)[C@@H]1CC[C@]2(C(=O)O)CC[C@]3(C)[C@H](CC[C@@H]4[C@@]5(C)CC[C@H](O)C(C)(C)[C@@H]5CC[C@]43C)[C@@H]12 [Betulinic acid],0.945 ± 0.13
3,O=[N+]([O-])c1ccc2c(c1)S(=O)(=O)C=C2 [Stattic],0.204 ± 0.018
4,CS(=O)(=O)Nc1ccc([N+](=O)[O-])cc1Oc1ccccc1 [Nimesulide],1.08 ± 0.044
5,CC(C)=CCCC(C)(OC1OC(COC2OCC(O)C(O)C2O)C(O)C(O)C1O)C1CCC2(C)C1C(O)CC1C3(C)CCC(OC4OC(CO)C(O)C(O)C4O)C(C)(C)C3CCC12C (configuration not stated) [Gynostemma Extract],1.04 ± 0.076
6,COC(=O)CCSCc1ccc(-c2onc(C)c2NC(=O)OC(C)c2ccccc2Cl)cc1 (configuration not stated),0.919 ± 0.024
7,CCCCN1CCCCC1C(=O)Nc1c(C)cccc1C (configuration not stated) [Bupivacaine HCl],1.03 ± 0.16
8,CCN=C1N[C@@H]2[C@@H](O)[C@H](O)[C@@H](CO)O[C@@H]2S1 [Thiamet G],1.16 ± 0.065
9,CN1CCc2c(c3ccccc3n2Cc2ccc(C(=O)NO)cc2)C1 [Tubastatin A],1.375 ± 0.0024
10,COc1cc(C(=O)NS(=O)(=O)c2ccccc2C)ccc1Cc1cn(C)c2ccc(NC(=O)OC3CCCC3)cc12 [Zafirlukast],1.08 ± 0.019
11,Cn1cc(CNCC2CCN(c3ncc(C(=O)NO)cn3)CC2)c2ccccc21,0.171 ± 0.017
12,CN1CCc2c(c3ccccc3n2Cc2ccc(C(=O)NO)cc2)C1 [Tubastatin A HCl],0.979 ± 0.011
13,CCCCCCCCCCCCCCCC(=O)OCC(O)C1OC(=O)C(O)=C1O [L-Ascorbyl 6-palmitate],1.02 ± 0.04
14,C[C@@H]1[C@H](O)[C@@H](C)/C=C/C=C/C=C/C=C/C=C/C=C/C=C/[C@H](O[C@@H]2O[C@H](C)[C@@H](O)[C@H](N)[C@@H]2O)C[C@@H]2O[C@](O)(C[C@@H](O)C[C@@H](O)[C@H](O)CC[C@@H](O)C[C@@H](O)CC(=O)O[C@H]1C)C[C@H](O)[C@H]2C(=O)O [Amphotericin B],1.13 ± 0.11
15,COc1c/c(=C2\C=c3ccccc3=N2)[nH]/c1=C\c1[nH]c(C)cc1C [Obatoclax Mesylate (GX15-070)],0.354 ± 0.035
16,"Brc1ccc(C2CN3CCSC3=N2)cc1 (single isomer, unassigned; (-)) [(-)-p-Bromotetramisole Oxalate]",1.33 ± 0.11
17,Cc1cc(=O)oc2c(C=O)c(O)ccc12,1.24 ± 0.086
18,O=C(O)CCNC(=O)c1ccccc1 [Betamipron],1.014 ± 0.0048
19,CN(NC(=O)CC(=O)NN(C)C(=S)c1ccccc1)C(=S)c1ccccc1 [Elesclomol (STA-4783)],0.0573 ± 0.0087
20,O=C(O)c1ccccc1 [Benzoic Acid],1.1 ± 0.072
21,O=C(Nc1ccc2c(O)cc(S(=O)(=O)O)cc2c1)Nc1ccc2c(O)cc(S(=O)(=O)O)cc2c1,1.04 ± 0.058
22,COc1ccc(Oc2cc(C)c(-c3csc(NC(=O)c4ccncc4)n3)c(C)c2)cc1,0.89 ± 0.15
23,O=C(/C=C/c1ccc(O)c(O)c1)O[C@@H]1C[C@](O)(C(=O)O)C[C@@H](O)[C@H]1O [Chlorogenic Acid],1.1 ± 0.11
24,CC1(C)S[C@@H]2[C@H](NC(=O)[C@H](N)c3ccc(O)cc3)C(=O)N2[C@H]1C(=O)O [Amoxicillin Sodium],1.06 ± 0.069
25,CC1(C)S[C@@H]2[C@H](NC(=O)[C@H](N)c3ccc(O)cc3)C(=O)N2[C@H]1C(=O)O [Amoxicillin],0.42 ± 0.49
